# Measurements reported in PubChem BioAssay AID602292 (National Center for Advancing Translational Sciences (NCATS), 2012).
# The campaign covered roughly 1,300 compounds. About 380 (29%) were called active. Another 37% or so got no clear call; they are omitted. This is one part of the list. A number with no mark means an inactive call. Calls come from the whole dose curve; as a rule, active = well fitted inhibition curve with a large enough effect; inconclusive = small, poorly fitted or top-dose-only effect; inactive = flat fitted curve, though single readings scatter.
# Molecular target: Thyrotropin receptor (Homo sapiens) (UniProt P16473)
# Sequence (P16473 whole entry, looked up): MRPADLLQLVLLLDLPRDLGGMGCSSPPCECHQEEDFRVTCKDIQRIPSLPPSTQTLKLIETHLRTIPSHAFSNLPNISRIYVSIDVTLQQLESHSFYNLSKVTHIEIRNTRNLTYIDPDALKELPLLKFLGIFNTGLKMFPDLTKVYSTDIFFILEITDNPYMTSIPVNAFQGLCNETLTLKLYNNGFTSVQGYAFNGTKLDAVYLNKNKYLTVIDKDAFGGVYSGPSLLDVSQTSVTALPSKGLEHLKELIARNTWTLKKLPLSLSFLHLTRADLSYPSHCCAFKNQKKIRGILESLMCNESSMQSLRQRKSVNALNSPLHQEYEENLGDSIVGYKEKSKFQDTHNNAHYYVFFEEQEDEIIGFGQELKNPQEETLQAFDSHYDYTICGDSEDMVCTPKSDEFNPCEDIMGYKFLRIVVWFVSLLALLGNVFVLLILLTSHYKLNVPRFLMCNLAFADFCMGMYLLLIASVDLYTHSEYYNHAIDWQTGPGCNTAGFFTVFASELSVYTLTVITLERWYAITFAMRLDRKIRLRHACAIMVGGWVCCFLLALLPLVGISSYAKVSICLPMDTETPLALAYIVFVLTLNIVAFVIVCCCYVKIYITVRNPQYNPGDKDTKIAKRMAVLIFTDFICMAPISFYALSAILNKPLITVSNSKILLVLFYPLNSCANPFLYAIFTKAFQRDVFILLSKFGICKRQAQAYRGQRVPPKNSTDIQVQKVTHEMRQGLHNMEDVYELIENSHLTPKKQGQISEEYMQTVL
# Test: qHTS for antagonists of the Thyroid Stimulation Hormone Receptor: Hit Validation in Primary Screen; note: nearly all actives have a fitted effect of over 80% in size;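 for activity change, negative = inhibition: cells stimulated with TSH at EC80 of 4 nM during compound exposure; cAMP by competitive HTRF where cellular cAMP lowers the 665 nm FRET signal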
# Conditions: TSHR-expressing cells, cAMP antagonist mode; series mostly up to 58 µM; activity change, negative = inhibition: at the top concentration
# Excerpt: The thyroid-stimulating hormone receptor (TSHR) is a member of the 7 trans-membrane-spanning receptor (7TMR) family of cell surface receptors. TSHR-mediated hyperthyroidism is important in thyroid pathology. The development of small molecule antagonists of TSHR may lead to therapeutic approaches for TSHR-mediated hyperthyroidism caused by constitutively activating mutations or stimulating auto-antibodies associated with Graves' disease. Graves' disease is the leading cause of hyperthyroidism and is caused by autoantibodies that stimulate TSHR (TsAbs) causing thyroid growth and unregulated overproduction of thyroid hormones and existing treatments have liabilities (agranulocytosis). In addition, TSHRs are known to be expressed in multiple extrathyroidal tissues including bone, brain, kidney, testis, fat and cells of the immune system but the role of the TSHR in these tissues is not clear. Therefore, TSHR antagonists/inverse agonists could be used as probes of extrathyroidal TSHR function. Finally, TSHR inverse agonists, which are a subclass of antagonists that inhibit agonist-independent (or basal or constitutive) TSHR signaling, could be used to inhibit TSH-independent signaling in patients with recurrent or metastatic thyroid cancer who are receiving thyroid hormone to suppress TSH.
# In collaboration between scientist from the NCGC and the NIDDK, a miniaturized HTRF high-throughput screen was developed. It's a cell based assay, where an anti cAMP antibody contains a fluorescent cryptate tag (excitation 337 nm; emission 620 nm) and the acceptor is cAMP-d2 (excitation 620 nm; emission 665 nm). When antibody and cAMP-d2 interact and are excited by a 337 nm light, a FRET occurs resulting in emission at 665 nm. The assay is competition between cAMP-d2 and cAMP (from the cell lysate). The homogeneous protocol allows for one step dispense after stimulation that is automation friendly. This is a hit validation assay using the primary screen format.
# NIH Chemical Genomics Center [NCGC]
# NIH Molecular Libraries Probe Centers Network [MLPCN]
# Assay Provider: Marvin Gershengorn, NIDDK
# 1. 3ul of 200 TSHR freshly harvested cells/well are dispensed into a 1536 TC-treated white solid bottom plate.
# 2. Through pintool addition, 23nl of compounds and control in 100% DMSO are added to the plate.
# 3. Then 1ul of EC80 TSH (4nM final) is added to the plate.
# 4. Assay is incubated at 37 deg C for 2 hours.
# 5. 2ul of cAMP antibody diluted 1:20 in lysis buffer is added.
# 6. Immediately following, 2ul of d2 diluted 1:20 in HBSS is added seperately.
# 7. The assay is incubated for 30 minutes at ambient room temperature.
# 8. The result is obtained by using a ViewLux read-out with HTRF settings.
# % is set by controls: 0 for no effect and ±100 for the full control effect; potency is the fitted concentration of half-maximal effect.
SMILES,Potency,"activity change, negative = inhibition"
C=CCSc1nsc(NC(=O)Nc2ccc(F)cc2)n1,7.57 µM (active),
CN(C)S(=O)(=O)Oc1cccc(C(=O)Nc2ccc(Cl)c(Cl)c2)c1,26.9 µM (active),
CN(C)c1ccc(/C=C/c2cc[n+](C)cc2)cc1,37.9 µM (active),
O=C(Nc1nc(-c2ccccc2)cs1)c1ccccc1NS(=O)(=O)c1ccc(F)cc1,3.38 µM (active),
Cc1ccc(-c2nnc(SCC(=O)NC3CCCC3)n2C)cc1,,-11.3%
COCCCn1c(=O)c2sccc2n(Cc2cccc(C)c2)c1=O,,-8.56%
CC(=O)N1c2ccc(S(=O)(=O)NCCC(=O)Nc3ccccc3C)cc2CC1C (stereo not drawn),,-0.317%
Cc1noc(C)c1COc1ccccc1C(=O)N(C)Cc1ccc(C(C)(C)C)cc1,30.1 µM (active),
CCN(CCCNC(=O)Cn1ncc2c([nH]c3ccc(C)cc32)c1=O)c1cccc(C)c1,,-2.65%
COC(CNC(=O)c1ccc(Cn2c(=S)[nH]c3cc4c(cc3c2=O)OCO4)cc1)OC,,-5.19%
CS(=O)(=O)c1ccc(N2CCN(c3ccccn3)CC2)c([N+](=O)[O-])c1,,-8.56%
N#Cc1ccc(NC(=O)Nc2ccc(Cl)cc2)cc1,7.57 µM (active),
CSc1cccc(NC(=O)CN2C(=O)COc3ccc(S(=O)(=O)N4CCOCC4)cc32)c1,,-4.44%
COc1ccc(Cl)cc1NC(=O)C1CCN(C(=O)C2CC(=O)N(c3ccc(C)cc3)C2)CC1 (stereo not drawn),,-4.9%
CN(C)c1nc(=S)nc(NCc2ccccc2)[nH]1,,-3.2%
CCn1nc(C)cc1-c1nnc(Sc2ncc([N+](=O)[O-])s2)n1C,15.1 µM (active),
CC1CC1C(=O)N1CCN(S(=O)(=O)c2cc(C(F)(F)F)cc(C(F)(F)F)c2)CC1 (stereo not drawn),30.1 µM (active),
Cc1ccc(S(=O)(=O)NC(=O)Nc2ccc(N(C)C)cc2)cc1,30.1 µM (active),
CCCCCC/C(C)=C1/SC(=S)NC1=O,30.1 µM (active),
CCn1c(=S)sc2c(=O)n(CC(=O)Nc3ccccc3OC)c(C)nc21,,-9.71%
Cc1cc(C)c2oc(C(=O)Nc3ccc(S(=O)(=O)Nc4nccc(C)n4)cc3)cc(=O)c2c1,,-4.03%
CN(Cc1ccco1)S(=O)(=O)c1csc(C(N)=O)c1,,-3.34%
Cc1nn(Cc2ccccc2)c(C)c1NC(=O)c1noc2c1CCc1ccccc1-2,37.9 µM (active),
Cn1c(=O)c([N+](=O)[O-])c(Cl)c2ccccc21,30.1 µM (active),

SMILES,Potency,"activity change, negative = inhibition"
CCSC1=NSC2=NC(=O)/C(=C\c3coc4ccccc4c3=O)C(=N)N12,1.69 µM (active),
Cc1c(N=Nc2c(-c3ccc([N+](=O)[O-])cc3)[nH]n(C(N)=S)c2=O)cccc1[N+](=O)[O-],3.79 µM (active),
O=C(c1ccc2c(c1)N(Cc1ccccc1)C(=O)c1ccccc1S2)N1CCCC1,,-8.9%
CC1CCCC(NC(=O)CN2C(=O)COc3ccccc32)C1C (stereo not drawn),,-7.14%
C=C(C)C(=O)OCC(O)COc1ccc(C(C)(C)c2ccc(OCC(O)COC(=O)C(=C)C)cc2)cc1 (stereo not drawn),21.3 µM (active),
CC(C)C1Nc2c(O)cc(Cl)c([N+](=O)[O-])c2C2C=CCC21 (stereo not drawn),8.49 µM (active),
CC(Oc1ccc(Cl)cc1Cl)c1nc(-c2ccc(NC(=O)c3cccnc3)cc2)no1 (stereo not drawn),21.3 µM (active),
COc1cccc(OCC(O)CN2CC(C)CC(C)C2)c1 (stereo not drawn),,-4.21%
COc1ccc(-c2csc(NC(=O)c3ccccc3NS(=O)(=O)c3ccc(C)cc3)n2)cc1,3.38 µM (active),
c1ccc(CNc2ncnc3scc(-c4cccs4)c23)nc1,21.3 µM (active),
CSCC[C@H](NC(=O)c1ccc(Cl)c(S(=O)(=O)N2CCCC2)c1)c1nc2ccccc2[nH]1,,-4%
CC(=O)OCCNc1cc(Sc2nc3ccccc3[nH]2)c2nonc2c1[N+](=O)[O-],26.9 µM (active),
COc1cc([N+](=O)[O-])cc(/C=C2/SC(=S)N(Cc3ccccc3)C2=O)c1O,10.7 µM (active),
Cc1ccc(/C=C/C(=O)Nc2ccc(Oc3ccccc3)cc2)o1,23.9 µM (active),
CC(=O)N1CCc2cc(Br)cc(S(=O)(=O)N3CCC(C(=O)O)CC3)c21,,-11.2%
COC(=O)c1sc(NC(=O)C(C)C)c(C(=O)OC)c1C,,-4.29%
N#C/C(=N\Nc1ccc(Cl)c(Cl)c1)C(=O)C1CC1,6.01 µM (active),
Cc1ccc(-c2ccc(/C=N/N=C3/NC(=O)C(CC(=O)O)S3)o2)c([N+](=O)[O-])c1 (stereo not drawn),,-7.03%
O=S(=O)(Nc1cccc(-c2ccc(N3CCCCCC3)nn2)c1)c1ccc(F)cc1,,-6.89%
COc1ccc(NC(=O)/C(Cl)=C(/Cl)S(=O)Cc2ccccc2Cl)cn1 (stereo not drawn),21.3 µM (active),
CC(C)S(=O)(=O)C1=NSC2=NC(=O)/C(=C\c3ccc(-c4ccccc4)o3)C(=N)N21,3.79 µM (active),
CCc1ccc(NS(=O)(=O)c2cc3[nH]c(=O)c(=O)[nH]c3cc2C)cc1,,-0.0576%
CS(=O)(=O)N(CC(=O)N1CCOCC1)c1cccc(F)c1,,-1.09%
Cc1ccc(N2C(=O)C3C4C=CC(CC4)C3C2=O)cc1Cl (stereo not drawn),,-4.24%
